This passage reports binding signal results from paper PMC7862700, “An all-to-all approach to the identification of sequence-specific readers for epigenetic DNA modifications on cytosine”.

Assay in all cases: DAPPL (digital affinity profiling via proximity ligation, sequencing); 10 mM Tris-HCl pH 7.5, 50 mM NaCl, 1 mM DTT, 4% glycerol, room temperature, 30 min; GST-TFs on glutathione beads, 16-mer random dsDNA library, 0.1% formaldehyde crosslink after washing; high values mean tight binding
Details in all cases: protein: recombinant; tags: N-terminal GST; dsDNA, one strand shown

The target of one assay is T1, ELK1 (Homo sapiens, UniProt P19419 1-428).
T1 sequence: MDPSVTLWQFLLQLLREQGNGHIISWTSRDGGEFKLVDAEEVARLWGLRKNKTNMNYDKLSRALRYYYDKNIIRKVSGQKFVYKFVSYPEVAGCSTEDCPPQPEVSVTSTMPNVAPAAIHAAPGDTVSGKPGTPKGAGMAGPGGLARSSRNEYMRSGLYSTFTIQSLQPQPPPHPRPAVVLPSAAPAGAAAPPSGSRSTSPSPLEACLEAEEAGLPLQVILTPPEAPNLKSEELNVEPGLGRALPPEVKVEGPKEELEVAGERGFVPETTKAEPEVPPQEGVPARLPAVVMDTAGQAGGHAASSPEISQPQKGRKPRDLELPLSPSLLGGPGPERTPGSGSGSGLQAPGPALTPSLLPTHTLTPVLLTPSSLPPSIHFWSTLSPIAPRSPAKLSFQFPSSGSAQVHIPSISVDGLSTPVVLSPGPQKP
In short, it runs like this: (§1)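 GST fusions of human transcription factors were expressed in yeast and captured with glutathione beads. Once given DNA barcodes and pooled alongside a tag-only sample, they were incubated for 30 min at room temperature with 200 nmole of a random double-stranded 16-mer DNA library in Tris/NaCl/DTT/glycerol buffer, then washed, crosslinked (0.1% formaldehyde), proximity-ligated, PCR-amplified and sequenced on an Illumina NextSeq500. The binding signal of each hexamer is its read frequency for a factor divided by its frequency for the tag-only sample.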

In another assay the target is T2, GABPA (Homo sapiens, UniProt Q06546 1-454).
T2 sequence: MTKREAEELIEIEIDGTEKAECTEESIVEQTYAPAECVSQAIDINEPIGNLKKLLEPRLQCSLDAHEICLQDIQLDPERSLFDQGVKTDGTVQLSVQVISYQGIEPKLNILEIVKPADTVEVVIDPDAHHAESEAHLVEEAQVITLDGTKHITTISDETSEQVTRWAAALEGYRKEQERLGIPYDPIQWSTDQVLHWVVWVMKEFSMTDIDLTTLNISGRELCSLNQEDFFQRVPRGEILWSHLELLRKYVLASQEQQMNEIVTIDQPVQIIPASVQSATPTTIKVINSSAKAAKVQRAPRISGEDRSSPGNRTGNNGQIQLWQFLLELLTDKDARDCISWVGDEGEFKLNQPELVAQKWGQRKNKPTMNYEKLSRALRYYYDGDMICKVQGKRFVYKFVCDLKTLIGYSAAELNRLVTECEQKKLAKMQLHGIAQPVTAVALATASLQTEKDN
In short, it runs like this:
as §1

The next assay concerns the target T3, ERG (Homo sapiens, UniProt P11308 1-479).
T3 sequence: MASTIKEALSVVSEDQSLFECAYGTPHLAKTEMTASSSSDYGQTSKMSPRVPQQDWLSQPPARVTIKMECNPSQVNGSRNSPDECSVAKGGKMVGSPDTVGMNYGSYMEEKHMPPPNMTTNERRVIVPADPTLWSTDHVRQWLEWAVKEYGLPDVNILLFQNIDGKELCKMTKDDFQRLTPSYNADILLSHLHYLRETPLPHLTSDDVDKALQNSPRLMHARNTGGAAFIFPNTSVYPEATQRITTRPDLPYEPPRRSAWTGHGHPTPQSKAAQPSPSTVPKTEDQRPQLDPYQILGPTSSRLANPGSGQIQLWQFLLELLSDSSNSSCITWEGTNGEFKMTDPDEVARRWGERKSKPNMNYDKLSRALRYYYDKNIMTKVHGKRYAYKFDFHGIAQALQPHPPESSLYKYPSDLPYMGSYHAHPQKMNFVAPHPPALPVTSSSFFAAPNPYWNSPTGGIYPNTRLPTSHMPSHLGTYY
In short, it runs like this: as §1

Another assay deals with ELF1 (Homo sapiens, UniProt P32519 1-619). In short, it runs like this:
as §1

A further assay concerns the target T4, EHF (Homo sapiens, UniProt Q9NZC4 1-300).
T4 sequence: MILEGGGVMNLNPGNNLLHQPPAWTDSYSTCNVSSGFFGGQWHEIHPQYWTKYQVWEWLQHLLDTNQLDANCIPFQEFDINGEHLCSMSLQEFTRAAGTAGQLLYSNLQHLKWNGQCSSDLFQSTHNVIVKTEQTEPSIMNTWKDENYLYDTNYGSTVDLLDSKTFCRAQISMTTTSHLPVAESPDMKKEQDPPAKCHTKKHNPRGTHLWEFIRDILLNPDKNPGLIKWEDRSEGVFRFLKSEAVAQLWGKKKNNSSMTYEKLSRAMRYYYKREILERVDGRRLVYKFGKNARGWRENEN
In short, it runs like this:
as §1

For a further assay, the target named is SPIB (Homo sapiens, UniProt Q01892 1-262). In short, it runs like this:
as §1

For another assay, the target named is T5, FEV (Homo sapiens, UniProt Q99581 1-238).
T5 sequence: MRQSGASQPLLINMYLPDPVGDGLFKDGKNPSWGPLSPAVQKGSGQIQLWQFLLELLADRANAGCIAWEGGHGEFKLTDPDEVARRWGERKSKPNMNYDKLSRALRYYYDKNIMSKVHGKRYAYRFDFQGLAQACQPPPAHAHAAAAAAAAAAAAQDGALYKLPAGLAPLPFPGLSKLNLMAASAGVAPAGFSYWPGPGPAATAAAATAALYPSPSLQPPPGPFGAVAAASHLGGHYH
In short, it runs like this:
as §1

A further assay has as its target ETV5 (Homo sapiens, UniProt P41161 1-510). In short, it runs like this:
as §1

The next assay has as its target ELF4 (Homo sapiens, UniProt Q99607 1-663). In short, it runs like this:
as §1

The target in the next assay is T6, ELK4 (Homo sapiens, UniProt P28324-2 1-405).
T6 sequence: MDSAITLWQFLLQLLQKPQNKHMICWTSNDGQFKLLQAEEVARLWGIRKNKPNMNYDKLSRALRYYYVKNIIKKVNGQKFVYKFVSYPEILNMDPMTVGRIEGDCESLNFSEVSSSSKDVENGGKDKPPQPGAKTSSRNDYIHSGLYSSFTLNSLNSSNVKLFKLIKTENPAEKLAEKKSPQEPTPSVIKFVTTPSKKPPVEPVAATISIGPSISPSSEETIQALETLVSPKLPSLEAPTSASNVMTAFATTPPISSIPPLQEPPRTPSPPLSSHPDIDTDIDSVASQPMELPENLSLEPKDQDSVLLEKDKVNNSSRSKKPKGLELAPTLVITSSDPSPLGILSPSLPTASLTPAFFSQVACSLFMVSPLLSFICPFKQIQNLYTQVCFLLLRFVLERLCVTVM
In short, it runs like this: as §1

For another assay, the target named is T7, ETV2 (Homo sapiens, UniProt O00321 1-342).
T7 sequence: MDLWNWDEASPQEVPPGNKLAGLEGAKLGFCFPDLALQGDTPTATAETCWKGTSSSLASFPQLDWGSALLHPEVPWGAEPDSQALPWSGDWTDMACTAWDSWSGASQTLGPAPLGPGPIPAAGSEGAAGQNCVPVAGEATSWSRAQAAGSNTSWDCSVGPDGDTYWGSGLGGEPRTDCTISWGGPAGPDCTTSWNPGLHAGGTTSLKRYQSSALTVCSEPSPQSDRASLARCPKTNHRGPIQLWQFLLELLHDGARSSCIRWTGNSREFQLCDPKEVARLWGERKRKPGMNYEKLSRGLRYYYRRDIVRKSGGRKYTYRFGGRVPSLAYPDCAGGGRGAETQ
In short, it runs like this:
as §1

In another assay the target is T8, ELF3 (Homo sapiens, UniProt P78545 1-371).
T8 sequence: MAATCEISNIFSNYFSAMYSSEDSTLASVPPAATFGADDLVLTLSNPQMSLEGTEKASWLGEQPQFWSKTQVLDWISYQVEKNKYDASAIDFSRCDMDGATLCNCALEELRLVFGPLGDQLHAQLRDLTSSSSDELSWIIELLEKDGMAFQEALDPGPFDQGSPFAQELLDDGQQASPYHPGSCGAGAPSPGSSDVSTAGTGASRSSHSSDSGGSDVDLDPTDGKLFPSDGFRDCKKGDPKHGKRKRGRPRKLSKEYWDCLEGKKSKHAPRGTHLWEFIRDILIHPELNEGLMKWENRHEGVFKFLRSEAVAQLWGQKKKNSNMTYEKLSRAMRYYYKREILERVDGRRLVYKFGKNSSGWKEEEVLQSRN
In short, it runs like this:
as §1

For a further assay, the target named is ETV1 (Homo sapiens, UniProt P50549 1-477). In short, it runs like this: as §1
Another assay addresses T9, ETV3L (Homo sapiens, UniProt Q6ZN32 1-361).
T9 sequence: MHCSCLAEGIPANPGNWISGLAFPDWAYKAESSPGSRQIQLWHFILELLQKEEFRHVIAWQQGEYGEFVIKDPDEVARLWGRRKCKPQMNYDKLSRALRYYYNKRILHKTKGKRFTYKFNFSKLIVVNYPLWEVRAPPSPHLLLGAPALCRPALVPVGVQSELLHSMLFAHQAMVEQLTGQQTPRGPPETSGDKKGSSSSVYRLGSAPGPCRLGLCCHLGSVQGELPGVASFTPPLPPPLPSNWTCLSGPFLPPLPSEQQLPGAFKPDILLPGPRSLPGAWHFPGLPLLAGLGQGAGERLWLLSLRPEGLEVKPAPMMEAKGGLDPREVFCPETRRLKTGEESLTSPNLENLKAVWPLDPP
In short, it runs like this: as §1

The target in a further assay is T10, ETS2 (Homo sapiens, UniProt P15036 1-469).
T10 sequence: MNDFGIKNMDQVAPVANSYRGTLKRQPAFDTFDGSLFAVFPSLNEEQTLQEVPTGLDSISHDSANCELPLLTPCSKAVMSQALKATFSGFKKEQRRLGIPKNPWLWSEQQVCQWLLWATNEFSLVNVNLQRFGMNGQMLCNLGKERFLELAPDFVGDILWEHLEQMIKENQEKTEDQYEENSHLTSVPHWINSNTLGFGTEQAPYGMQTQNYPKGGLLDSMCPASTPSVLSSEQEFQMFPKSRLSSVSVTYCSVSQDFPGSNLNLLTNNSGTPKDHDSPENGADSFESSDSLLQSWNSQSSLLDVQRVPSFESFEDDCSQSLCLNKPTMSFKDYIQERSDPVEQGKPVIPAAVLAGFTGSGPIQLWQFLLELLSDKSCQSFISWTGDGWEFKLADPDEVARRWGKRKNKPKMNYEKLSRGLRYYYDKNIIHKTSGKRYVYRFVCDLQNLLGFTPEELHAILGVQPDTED
In short, it runs like this:
as §1

Another assay deals with T11, ETV3 (Homo sapiens, UniProt P41162-2 1-143).
T11 sequence: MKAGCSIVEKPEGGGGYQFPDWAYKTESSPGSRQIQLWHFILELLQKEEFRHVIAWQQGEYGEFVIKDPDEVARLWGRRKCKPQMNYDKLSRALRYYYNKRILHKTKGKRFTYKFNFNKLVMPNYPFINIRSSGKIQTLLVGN
In short, it runs like this:
as §1

Another assay concerns the target ETV6 (Homo sapiens, UniProt P41212 1-452). In short, it runs like this:
as §1

The next assay concerns the target SPI1 (Homo sapiens, UniProt P17947 1-270). In short, it runs like this:
as §1

ELF1, sequence (P32519 whole entry): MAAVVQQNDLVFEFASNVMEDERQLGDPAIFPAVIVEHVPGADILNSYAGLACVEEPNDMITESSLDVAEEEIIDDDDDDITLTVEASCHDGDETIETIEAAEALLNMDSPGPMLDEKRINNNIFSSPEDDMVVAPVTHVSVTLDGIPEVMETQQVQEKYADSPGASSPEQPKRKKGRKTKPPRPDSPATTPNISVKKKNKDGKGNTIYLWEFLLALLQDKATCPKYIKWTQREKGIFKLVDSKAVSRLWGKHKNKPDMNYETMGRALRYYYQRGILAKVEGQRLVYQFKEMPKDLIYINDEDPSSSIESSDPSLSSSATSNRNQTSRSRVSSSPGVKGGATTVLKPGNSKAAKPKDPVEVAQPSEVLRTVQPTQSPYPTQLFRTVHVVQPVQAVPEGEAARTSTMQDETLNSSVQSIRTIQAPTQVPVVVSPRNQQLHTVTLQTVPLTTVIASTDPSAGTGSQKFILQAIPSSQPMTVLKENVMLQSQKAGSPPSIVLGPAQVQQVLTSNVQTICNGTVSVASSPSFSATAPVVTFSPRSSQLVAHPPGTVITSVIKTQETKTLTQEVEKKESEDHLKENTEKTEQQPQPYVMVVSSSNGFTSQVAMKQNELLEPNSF
SPIB, sequence (Q01892 whole entry): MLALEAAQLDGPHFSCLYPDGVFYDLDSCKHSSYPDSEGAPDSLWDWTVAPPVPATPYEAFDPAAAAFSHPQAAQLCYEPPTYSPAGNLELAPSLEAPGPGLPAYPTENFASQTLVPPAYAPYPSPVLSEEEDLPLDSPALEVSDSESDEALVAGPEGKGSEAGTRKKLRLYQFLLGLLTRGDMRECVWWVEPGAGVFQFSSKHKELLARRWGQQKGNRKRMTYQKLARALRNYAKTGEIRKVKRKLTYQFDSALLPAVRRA
ETV6, sequence (P41212 whole entry): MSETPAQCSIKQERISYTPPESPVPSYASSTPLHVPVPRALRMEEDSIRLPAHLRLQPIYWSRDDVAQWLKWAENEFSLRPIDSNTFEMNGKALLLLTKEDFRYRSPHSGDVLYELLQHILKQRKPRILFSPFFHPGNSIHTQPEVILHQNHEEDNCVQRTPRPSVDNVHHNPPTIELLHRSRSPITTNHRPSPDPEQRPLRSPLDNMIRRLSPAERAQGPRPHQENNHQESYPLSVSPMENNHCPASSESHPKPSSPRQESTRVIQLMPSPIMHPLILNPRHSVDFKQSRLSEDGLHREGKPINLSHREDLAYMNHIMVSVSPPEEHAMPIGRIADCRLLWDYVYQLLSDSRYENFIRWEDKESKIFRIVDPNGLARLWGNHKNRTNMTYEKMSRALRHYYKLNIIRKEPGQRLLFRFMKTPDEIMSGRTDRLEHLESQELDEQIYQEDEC
ETV5, sequence (P41161 whole entry): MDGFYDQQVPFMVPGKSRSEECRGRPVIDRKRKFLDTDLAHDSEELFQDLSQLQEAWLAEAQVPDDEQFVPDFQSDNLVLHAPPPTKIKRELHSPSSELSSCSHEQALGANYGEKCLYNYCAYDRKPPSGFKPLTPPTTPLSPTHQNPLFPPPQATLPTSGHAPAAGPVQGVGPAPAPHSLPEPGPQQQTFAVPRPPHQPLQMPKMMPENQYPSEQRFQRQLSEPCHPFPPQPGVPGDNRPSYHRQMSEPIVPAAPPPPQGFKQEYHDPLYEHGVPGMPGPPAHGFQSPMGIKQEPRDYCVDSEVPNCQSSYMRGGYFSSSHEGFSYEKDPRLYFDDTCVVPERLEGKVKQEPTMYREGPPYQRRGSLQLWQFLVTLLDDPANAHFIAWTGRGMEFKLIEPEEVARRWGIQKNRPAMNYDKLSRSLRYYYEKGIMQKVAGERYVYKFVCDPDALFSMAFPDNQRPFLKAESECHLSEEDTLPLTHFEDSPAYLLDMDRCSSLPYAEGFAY
ETV1, sequence (P50549 whole entry): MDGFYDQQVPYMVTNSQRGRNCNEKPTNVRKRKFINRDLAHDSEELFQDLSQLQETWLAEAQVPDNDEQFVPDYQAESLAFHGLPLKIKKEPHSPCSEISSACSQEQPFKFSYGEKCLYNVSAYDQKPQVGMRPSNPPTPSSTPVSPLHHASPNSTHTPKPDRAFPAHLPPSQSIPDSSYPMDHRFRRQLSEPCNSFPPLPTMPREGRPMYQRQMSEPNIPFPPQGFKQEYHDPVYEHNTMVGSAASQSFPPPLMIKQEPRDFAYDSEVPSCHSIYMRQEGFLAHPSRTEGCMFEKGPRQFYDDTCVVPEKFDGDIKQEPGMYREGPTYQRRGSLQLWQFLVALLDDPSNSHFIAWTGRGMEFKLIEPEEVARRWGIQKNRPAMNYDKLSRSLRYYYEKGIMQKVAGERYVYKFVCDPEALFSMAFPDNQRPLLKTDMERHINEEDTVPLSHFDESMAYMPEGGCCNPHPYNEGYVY
ELF4, sequence (Q99607 whole entry): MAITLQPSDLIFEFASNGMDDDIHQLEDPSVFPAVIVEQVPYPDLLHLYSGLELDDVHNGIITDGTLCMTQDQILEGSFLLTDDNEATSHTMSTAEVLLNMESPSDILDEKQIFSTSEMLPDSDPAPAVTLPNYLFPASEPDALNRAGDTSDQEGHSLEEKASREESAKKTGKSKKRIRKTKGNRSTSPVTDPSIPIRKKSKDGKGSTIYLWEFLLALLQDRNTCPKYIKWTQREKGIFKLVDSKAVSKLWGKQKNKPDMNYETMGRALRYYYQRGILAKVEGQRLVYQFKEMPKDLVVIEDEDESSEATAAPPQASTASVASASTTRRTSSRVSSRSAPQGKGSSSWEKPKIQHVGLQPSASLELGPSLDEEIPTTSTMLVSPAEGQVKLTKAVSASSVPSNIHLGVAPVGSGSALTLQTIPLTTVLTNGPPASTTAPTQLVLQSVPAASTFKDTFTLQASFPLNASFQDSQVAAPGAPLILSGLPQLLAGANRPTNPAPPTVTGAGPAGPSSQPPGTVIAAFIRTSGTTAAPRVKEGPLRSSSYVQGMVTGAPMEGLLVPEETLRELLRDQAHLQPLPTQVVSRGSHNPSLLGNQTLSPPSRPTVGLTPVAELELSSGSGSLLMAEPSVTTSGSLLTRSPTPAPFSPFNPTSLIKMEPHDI

Take ACACGC: the binding signal with ELK1 is 1.06 fold enrichment (6-mer frequency, TF over GST control); in the assay with GABPA it was 1.13 fold enrichment (6-mer frequency, TF over GST control); in the assay with ERG, 1.15 fold enrichment (6-mer frequency, TF over GST control); in the assay with ELF1, 1.17 fold enrichment (6-mer frequency, TF over GST control); with EHF it was 1.08 fold enrichment (6-mer frequency, TF over GST control); with SPIB, 1.1 fold enrichment (6-mer frequency, TF over GST control). In addition, the binding signal with FEV was 1.09 fold enrichment (6-mer frequency, TF over GST control); in the assay with ETV5, 1.1 fold enrichment (6-mer frequency, TF over GST control); with ELF4 it was 1.15 fold enrichment (6-mer frequency, TF over GST control); in the assay with ELK4, 1.26 fold enrichment (6-mer frequency, TF over GST control); with ETV2 it was 1.19 fold enrichment (6-mer frequency, TF over GST control); with ELF3, 1.11 fold enrichment (6-mer frequency, TF over GST control). Further, the binding signal with ETV1 is 1.11 fold enrichment (6-mer frequency, TF over GST control); with ETV3L it was 1.07 fold enrichment (6-mer frequency, TF over GST control); in the assay with ETS2, 1.05 fold enrichment (6-mer frequency, TF over GST control); with ETV3, 1.13 fold enrichment (6-mer frequency, TF over GST control); in the assay with ETV6, 1.13 fold enrichment (6-mer frequency, TF over GST control).

With CCCTGA, the binding signal with ELK1 was 1.18 fold enrichment (6-mer frequency, TF over GST control); with GABPA, 1.05 fold enrichment (6-mer frequency, TF over GST control); with ERG it was 1.04 fold enrichment (6-mer frequency, TF over GST control); in the assay with ELF1, 1.06 fold enrichment (6-mer frequency, TF over GST control); with SPI1, 1.03 fold enrichment (6-mer frequency, TF over GST control); with SPIB it was 1.1 fold enrichment (6-mer frequency, TF over GST control). The binding signal is 1.04 fold enrichment (6-mer frequency, TF over GST control) with FEV; 1.07 fold enrichment (6-mer frequency, TF over GST control) with ETV5; 1.05 fold enrichment (6-mer frequency, TF over GST control) with ELF4; 1.1 fold enrichment (6-mer frequency, TF over GST control) with ELK4; 1.17 fold enrichment (6-mer frequency, TF over GST control) with ETV2; 1.09 fold enrichment (6-mer frequency, TF over GST control) with ETV1. The binding signal with ETV3L was 1.04 fold enrichment (6-mer frequency, TF over GST control); in the assay with ETS2, 1.02 fold enrichment (6-mer frequency, TF over GST control); in the assay with ETV3, 1.01 fold enrichment (6-mer frequency, TF over GST control); with ETV6, 1.05 fold enrichment (6-mer frequency, TF over GST control).
